Assay results published in PubChem BioAssay (NCI).
Values joined by “and” are separate entries in the source; they are usually repeats but may differ in a detail not shown here. Equal values may be shown once. This is part of a sample that, as a whole, favours compounds with a hit. Of some 83,000 tested, about 20% had one in any assay.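 Single-concentration screen, 48 h exposure, 96-well plates. Endpoint: percent growth. Below 10 = active.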 Active and inactive are the calls of the source. Where a SMILES comes first, the peptide text is derived from it.

Experiments:
Experiment in all cases: NCI-60 one-dose screen, 48 h (100 = growth as untreated, 0 = no growth, -100 = all killed)
T-47D breast = conditions: 10 µM unless noted
BT-549 breast = conditions: 10 µM unless noted
MDA-MB-435 melanoma = conditions: 10 µM unless noted
SW-620 colon = conditions: 10 µM unless noted
MCF7 breast = tested on: MCF7 breast
HCT-116 colon = conditions: 10 µM unless noted
HCC-2998 colon = conditions: 10 µM unless noted
KM12 colon = conditions: 10 µM unless noted

Compound	growth (T-47D breast)	growth (BT-549 breast)	growth (MDA-MB-435 melanoma)	growth (SW-620 colon)	growth (MCF7 breast; 10 µM unless noted)	growth (HCT-116 colon)	growth (HCC-2998 colon)	growth (KM12 colon)	growth (MCF7 breast; 10 µM)	growth (MCF7 breast; 100 µM)
ClCCOCCOc1ccc(C2CCCCC2)cc1	96.7% (inactive)	95% (inactive)	99.5% (inactive)	110% (inactive)	102% (inactive)	99.5% (inactive)	106% (inactive)	110% (inactive)	–	–
CN(C)CC1CCCCCC(CN(C)C)C1=O (stereo unspecified)	22.2% (inactive)	95% (inactive)	81.2% (inactive)	-64.3% (active)	24.7% (inactive)	-35.5% (active)	117% (inactive)	102% (inactive)	–	–
Oc1ccc(Cc2ccccc2Cl)c(O)c1	–	99.2% (inactive)	107% (inactive)	97.1% (inactive)	119% (inactive)	96.6% (inactive)	91.3% (inactive)	–	–	–
O=C1C=C(Nc2ccccc2)c2ccccc2C1=O	–	84.3% (inactive) and 100% (inactive)	-88% (active) and 99% (inactive)	31.5% (inactive) and 94% (inactive)	12.9% (inactive) and 78.4% (inactive)	6.58% (active) and 92.8% (inactive)	54.3% (inactive) and 90.5% (inactive)	65.6% (inactive) and 84.4% (inactive)	–	–
NC(Cc1ccccc1)C(=O)NC(Cc1ccccc1)C(=O)O (stereo not drawn) (H-Phe-Phe-OH; configuration not given here)	89.3% (inactive) and 91.7% (inactive)	108% (inactive) and 106% (inactive)	109% (inactive) and 99.7% (inactive)	102% (inactive) and 108% (inactive)	98.9% (inactive) and 94.3% (inactive)	103% (inactive) and 100% (inactive)	112% (inactive)	105% (inactive) and 107% (inactive)	–	–
CCCCCCCCCCNC(=O)CI	-21.1% (active)	-87% (active)	9.57% (active)	-33.9% (active)	10.7% (inactive)	-28.3% (active)	98.4% (inactive)	55.3% (inactive)	–	–
OCC1OC(O)C(O)C(O)C1O (stereo unspecified)	–	110% (inactive)	113% (inactive)	96.9% (inactive)	82.6% (inactive)	104% (inactive)	94% (inactive)	128% (inactive)	–	–
CC(C)C(C)(C)c1ccc(O)cc1	101% (inactive)	110% (inactive)	106% (inactive)	101% (inactive)	109% (inactive)	105% (inactive)	114% (inactive)	107% (inactive)	–	–
CN(C)c1ccc(/C=C\C(=O)c2ccccc2)cc1	85.2% (inactive) and 89.3% (inactive)	76.5% (inactive) and 77.6% (inactive) and 73.7% (inactive)	85.3% (inactive) and 38% (inactive) and 25.1% (inactive)	64.2% (inactive) and 61.3% (inactive) and 66.4% (inactive)	50.2% (inactive) and 39.2% (inactive) and 45% (inactive)	75.9% (inactive) and 94.2% (inactive) and 59.2% (inactive)	97.1% (inactive) and 88.3% (inactive) and 100% (inactive)	51.5% (inactive) and 50.1% (inactive) and 57.5% (inactive)	–	–
O=c1[nH]cnc2c1ncn2C1OC(CO)C(O)C1O (stereo unspecified)	103% (inactive) and 107% (inactive) and 90.2% (inactive)	103% (inactive) and 123% (inactive) and 109% (inactive)	121% (inactive) and 98.7% (inactive) and 90.2% (inactive)	107% (inactive) and 113% (inactive) and 89.7% (inactive)	100% (inactive) and 96.8% (inactive) and 95.6% (inactive)	102% (inactive) and 116% (inactive) and 92.9% (inactive)	102% (inactive) and 113% (inactive) and 127% (inactive)	111% (inactive) and 109% (inactive)	–	–
C#CCOC(=O)Nc1ccccc1	109% (inactive)	106% (inactive)	98.8% (inactive)	105% (inactive)	87.4% (inactive)	105% (inactive)	100% (inactive)	110% (inactive)	–	–
COc1ccc(Nc2ccc3ccccc3c2)cc1	65.6% (inactive)	94.7% (inactive)	22.1% (inactive)	72.1% (inactive)	58.1% (inactive)	79% (inactive)	–	46.7% (inactive)	–	–
O=CN1CCCCC1	109% (inactive)	97.3% (inactive)	107% (inactive)	102% (inactive)	97.6% (inactive)	104% (inactive)	105% (inactive)	100% (inactive)	–	–
c1ccc(CNCCNCc2ccccc2)cc1	–	107% (inactive)	106% (inactive)	107% (inactive)	93.4% (inactive)	103% (inactive)	116% (inactive)	120% (inactive)	–	–
CC(=O)OC(C)C(=O)NCC(C)O (stereo unspecified)	96.3% (inactive)	111% (inactive)	111% (inactive)	94.3% (inactive)	96.9% (inactive)	95.2% (inactive)	99.4% (inactive)	102% (inactive)	–	–
Cc1ccc(S(=O)(=O)c2ccccc2)cc1	–	36.6% (inactive)	-49.8% (active)	11.6% (inactive)	20.9% (inactive)	18.8% (inactive)	51.6% (inactive)	25.5% (inactive)	–	–
Nc1cc(N)c(N)cc1N	81.7% (inactive)	85.4% (inactive)	-73.8% (active)	7.1% (active)	-49.2% (active)	0.84% (active)	101% (inactive)	80.1% (inactive)	–	–
CC(C)NCC(O)c1ccc(O)c(O)c1 (stereo unspecified)	98% (inactive) and 90.5% (inactive) and 102% (inactive)	84.7% (inactive) and 79.9% (inactive) and 84% (inactive)	104% (inactive) and 105% (inactive) and 101% (inactive)	104% (inactive) and 107% (inactive) and 93% (inactive)	100% (inactive) and 85.1% (inactive) and 109% (inactive)	100% (inactive) and 93.3% (inactive) and 71.7% (inactive)	105% (inactive) and 117% (inactive) and 108% (inactive)	106% (inactive) and 105% (inactive)	–	–
CC(=O)Nc1ccc(S(N)(=O)=O)cc1	87.7% (inactive) and 100% (inactive)	104% (inactive)	97.4% (inactive) and 96.3% (inactive)	96.7% (inactive) and 104% (inactive)	91.8% (inactive) and 93.3% (inactive)	94.2% (inactive) and 93.6% (inactive)	108% (inactive)	109% (inactive) and 108% (inactive)	–	–

Compound	growth (T-47D breast)	growth (BT-549 breast)	growth (MDA-MB-435 melanoma)	growth (SW-620 colon)	growth (MCF7 breast; 10 µM unless noted)	growth (HCT-116 colon)	growth (HCC-2998 colon)	growth (KM12 colon)	growth (MCF7 breast; 10 µM)	growth (MCF7 breast; 100 µM)
CC(=O)OCC1OC(OC(C)=O)C(OC(C)=O)C(OC(C)=O)C1OC(C)=O (stereo unspecified)	97.7% (inactive) and 101% (inactive)	96.3% (inactive) and 103% (inactive)	105% (inactive) and 107% (inactive)	102% (inactive) and 105% (inactive)	99.8% (inactive) and 91.9% (inactive)	103% (inactive)	111% (inactive) and 101% (inactive)	109% (inactive) and 100% (inactive)	–	–
CN1CNC(=O)NC1	112% (inactive) and 100% (inactive)	97.8% (inactive) and 112% (inactive)	106% (inactive) and 115% (inactive)	105% (inactive) and 104% (inactive)	109% (inactive) and 96.4% (inactive)	105% (inactive)	113% (inactive) and 102% (inactive)	117% (inactive) and 105% (inactive)	–	–
NC1CCC(C(=O)O)CC1 (stereo unspecified)	90.5% (inactive) and 95.8% (inactive)	–	106% (inactive)	93.7% (inactive) and 100% (inactive)	96% (inactive) and 95.2% (inactive)	94.9% (inactive) and 99.3% (inactive)	111% (inactive) and 100% (inactive)	107% (inactive) and 108% (inactive)	–	–
Nc1nc(N)c2[nH]cnc2n1	59.1% (inactive)	96.8% (inactive)	84.5% (inactive)	85.9% (inactive)	54.2% (inactive)	90.5% (inactive)	86% (inactive)	107% (inactive)	–	–
Cl	101% (inactive)	112% (inactive)	101% (inactive)	100% (inactive)	109% (inactive)	104% (inactive)	108% (inactive)	112% (inactive)	–	–
CCN(CCNS(C)(=O)=O)c1ccc(N)c(C)c1	1.47% (active) and 56.8% (inactive)	73.8% (inactive) and 102% (inactive)	28.9% (inactive) and 76.5% (inactive)	21.6% (inactive) and -27.2% (active)	20.6% (inactive) and 72.8% (inactive)	-52.9% (active) and 43.1% (inactive)	103% (inactive) and 102% (inactive)	103% (inactive)	–	–
N#CC(C#N)N=Nc1ccc(Cl)cc1	-0.279% (active)	77.1% (inactive)	79.6% (inactive)	15% (inactive)	27.3% (inactive)	16.9% (inactive)	75.3% (inactive)	85.9% (inactive)	–	–
c1ccc2c(c1)OC1OC2Oc2ccccc21	100% (inactive)	93.2% (inactive)	115% (inactive)	96.9% (inactive)	107% (inactive)	113% (inactive)	105% (inactive)	87.3% (inactive)	–	–
O=C1OC(C(O)C(O)CO)C(O)=C1O (stereo unspecified)	103% (inactive) and 83.1% (inactive)	106% (inactive)	114% (inactive) and 109% (inactive)	117% (inactive) and 105% (inactive)	98.9% (inactive) and 97.4% (inactive)	100% (inactive) and 92.8% (inactive)	-23.7% (active) and 98.9% (inactive)	109% (inactive) and 103% (inactive)	–	–
N#CC(C#N)N=Nc1cc(Cl)ccc1Cl	96.7% (inactive)	101% (inactive)	–	104% (inactive)	93.7% (inactive)	97.2% (inactive)	104% (inactive)	103% (inactive)	–	–
NN1CCOC(c2ccccc2)C1 (stereo unspecified)	109% (inactive)	102% (inactive)	106% (inactive)	98% (inactive)	91.8% (inactive)	91.2% (inactive)	107% (inactive)	101% (inactive)	–	–
COc1ccc2cc1Oc1ccc(cc1)C[C@H]1c3cc(c(OC)cc3CCN1C)Oc1c(OC)c(OC)cc3c1[C@H](C2)N(C)CC3	–	28.5% (inactive)	24.7% (inactive)	40.1% (inactive)	–	14% (inactive)	0.135% (active)	15.6% (inactive)	52.7% (inactive)	98.3% (inactive) and 67.5% (inactive)
CC1CCC2(C(=O)O)CCC3(C)C(=CCC4C5(C)CCC(O)C(C)(C)C5CCC43C)C2C1C (stereo unspecified)	–	263% (inactive) and 102% (inactive)	59.8% (inactive) and 103% (inactive)	15.2% (inactive) and 98.2% (inactive)	–	6.37% (active) and 85.7% (inactive)	-29% (active) and 91.4% (inactive)	59.6% (inactive) and 85.7% (inactive)	84.3% (inactive) and 93.3% (inactive)	-56.5% (active) and -70% (active)
Cc1ccc(=O)[nH]n1	109% (inactive) and 95.4% (inactive)	112% (inactive) and 113% (inactive)	113% (inactive)	102% (inactive) and 103% (inactive)	101% (inactive) and 96.2% (inactive)	107% (inactive)	98.2% (inactive) and 107% (inactive)	103% (inactive) and 101% (inactive)	–	–
Cc1cc(-c2ccc(N=Nc3ccc4c(S(=O)(=O)O)cc(S(=O)(=O)O)c(N)c4c3O)c(C)c2)ccc1N=Nc1ccc2c(S(=O)(=O)O)cc(S(=O)(=O)O)c(N)c2c1O	93.1% (inactive)	86.1% (inactive)	98.5% (inactive)	110% (inactive)	103% (inactive)	85.8% (inactive)	117% (inactive)	94.7% (inactive)	–	–
NC(=O)NCCCC(N)C(=O)O (stereo unspecified)	88.4% (inactive)	95.7% (inactive)	107% (inactive)	107% (inactive)	101% (inactive)	104% (inactive)	110% (inactive)	101% (inactive)	–	–
Cc1cc(-c2cc(C)c(O)c(C)c2)cc(C)c1O	93.7% (inactive)	65.7% (inactive)	8.38% (active)	77.4% (inactive)	91.6% (inactive)	83.7% (inactive)	92.3% (inactive)	72.6% (inactive)	–	–
O=C(O)CCCl	–	113% (inactive)	109% (inactive)	105% (inactive)	97.5% (inactive)	94.8% (inactive)	104% (inactive)	106% (inactive)	–	–
